# High-throughput results from PubChem.
# Shown are actives, neighbours in structure and some others; about 19% of the full set was active somewhere.
# IL1B secr inh – inflammasome signaling inhibition, IL-1 beta readout; activity change, % at 57.5 µM; AID 743279; THP-1 LPS/ATP IL-1B secretion, AlphaLISA, 16 h; active compounds read low; hit rate 4.7% among 360,000; in the data active means activity change below about -50%; inconclusive means mostly about -30% to -49%; further: on the % scale 0 is the no-effect control and ±100 the full control effect
#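 THP-1 cells pretreated 1 hr with compounds (up to 57.5 uM final), then stimulated with LPS (250 ng/mL final) plus ATP (1.25 mM final); secreted IL-1B measured by AlphaLISA after 16 hr, decreased signal indicating inhibition.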
# DT40 TDP1 CPT – growth inhibition of DT40 Tdp1-/-;hTDP1 cells with camptothecin (screen for TDP1 inhibitors) | chicken DT40 Tdp1-/-;hTDP1 cells + 20 nM CPT, ATP luminescence, 48 h | Potency, µM (series often up to 46.2 µM), for the others: at the highest dose activity change, negative = growth inhibition, hits mostly inhibitors | hit rate 12% among 420,000; further: potency means the concentration at half of the fitted maximal effect; on the % scale 0 is the no-effect control and ±100 the full control effect; nearly all actives have a fitted effect of over 55% in size
#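 Chicken DT40 Tdp1-/- cells stably complemented with human TDP1 were seeded at 400 cells/well in medium containing 20 nM camptothecin, exposed to pin-transferred compounds, and grown at 37 °C for at least 48 hr. Viability was read as ATP luminescence.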
# MCF10A rereplic – DNA re-replication induction in MCF 10a cells | hit rate 2.9% among 350,000 | MCF 10A DNA re-replication, Hoechst nuclear intensity, 48 h | Potency, µM (top dose mostly 46.1 µM), inactives show at the highest dose activity, positive = re-replication, actives largely listed as activators; further: potency means the concentration at half of the fitted maximal effect; % of control where 0% means no effect; nearly all actives have a fitted effect of over 50% in size
# DT40 TDP1 no CPT – qHTS for Inhibitors of human tyrosyl-DNA phosphodiesterase 1 (TDP1): qHTS in cells in absence of CPT; DT40 Tdp1-/- hTDP1 cells, no CPT, ATP luminescence, 48 h; Potency, µM (highest dose often 46.2 µM), without a hit: at the highest dose activity change, negative = growth inhibition, hits mostly inhibitors; hit rate 15% among 420,000; further: potency means the concentration at half of the fitted maximal effect; on the % scale 0 is the no-effect control and ±100 the full control effect; nearly all actives have a fitted effect of over 55% in size
#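 No-CPT arm: Tdp1-/-;hTDP1 DT40 cells (400/well) plus compounds, incubated ≥48 hr at 37 °C. Readout CellTiter-Glo luminescence.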
# SW480 rereplic – induces DNA re-replication in SW480 colon adenocarcinoma cells | AID 624297 | hit rate 1.8% among 340,000 | Potency, µM (titrated, usually from 46.1 µM), without a hit: top-dose re-replication activation, usual class: activators | SW480 DNA re-replication, Hoechst DNA content imaging, 48 h; further: potency means the concentration at half of the fitted maximal effect; % of control where 0% means no effect; nearly all actives have a fitted effect of over 55% in size
#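 Readout is total intensity of Hoechst-stained nuclei, excited at 405 nm and collected at 500-530 nm. Compound treatment lasted 48 hr at 37 C in 5% CO2 before staining.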
# Chronic BCR inh – blocks chronic active B-cell receptor signaling. ABC-DLBCL IkBa-CBG/CBR reporter, luminescence ratio, 4 h. Potency, µM (top dose mostly 46.1 µM), without a hit: top-dose activity change, negative = inhibition, hits mostly inhibitors. hit rate 0.05% among 340,000. AID 493014; active means well fitted inhibition curve with a large enough effect in the signal ratio, with a control signal flat, not every such curve was filed as active; inconclusive means small, poorly fitted or top-dose-only effect, or effect the other way, or a change in a side signal; the % refers to the signal ratio;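 further: potency means the concentration at half of the fitted maximal effect; plate controls were basal doxycycline-induced cells for no effect and cells given 10 µM MG132 for full effect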
#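 Concentration-response series (up to 46 uM) were applied to TMD8 dual-reporter cells for 4 h at 37C with doxycycline. Green/red ratio, after filter-overlap correction, defined %Activity; red signal alone was normalised to basal cells and zero luminescence.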
# An asterisk follows results filed as active; ? = inconclusive; / = no result shown; ! = not active in a repeat; [ ] = another dose, or the depositor's remark. Unless noted, the call rests on the fitted dose curve; in most records, active means well fitted curve in the direction sought with a large enough effect; inconclusive means small, poorly fitted or top-dose-only effect, or another doubt; inactive means no such curve, though single readings can be large; an effect the other way counts as inactive or inconclusive.
SMILES,IL1B secr inh,DT40 TDP1 CPT,MCF10A rereplic,DT40 TDP1 no CPT,SW480 rereplic,Chronic BCR inh
Cc1ccc(OCCn2cccc2/C=C2/C(=O)NC(=O)N(Cc3ccco3)C2=O)cc1,-22,-28%,?,-15%,11%,-11%
Cc1cccc(N2C(=O)CC(=O)NC2=O)c1,21,5%,?,1%,2%,-3%
O=C1C(=O)c2ccccc2-c2ccccc21,-108*,0.52µM*,?,0.58µM*,?,?
CCCNc1nc(OC)nc(N2CC3CC(C2)c2cccc(=O)n2C3)n1 (configuration not stated),0,0%,-2%,13%,-10%,1%
COc1cccc(C(=O)NCc2nc(-c3cccc(NC(=O)c4ccoc4C)c3)oc2C)c1,/,11%[9.04 µM],/,?,/,/
Cc1ccc(N)cc1N,-23,4%,1%,6%,1%,0%
Nc1c(C(=O)Nc2ccc(OC(F)(F)F)cc2)sc2nc3c(cc12)N1CCC3CC1,/,16µM*,/,18µM*,/,/
CC(C)c1ccc(NC(=O)Nc2nc(C(N)CCc3ccccc3)cs2)cc1 (configuration not stated),-106*,5.8µM*,/,4.6µM*,/,/
CN1CCc2cc(O)cc3c2C1Cc1ccc(O)c(O)c1-3 (configuration not stated),/,2.6µM*,/,2.1µM*,/,/
COc1cccc(NC(=O)N2CCc3nc(Nc4ccc(C(C)C)cc4)ncc3C2)c1,-14,26µM*,/,?,/,/
CC1O[C@@H](O[C@@H]2C(O)C[C@H](O[C@@H]3C(O)C[C@@H](OC4CC[C@@]5(C)C6CC[C@]7(C)C(C8=CC(=O)OC8)CC[C@@]7(O)C6CC[C@@H]5C4)OC3C)OC2C)CC(O)[C@H]1O (some centres not stated),/,1µM*,/,0.73µM*,/,/
CC(C)NC(=O)N1CC[C@@]2(CCCNC2)C1,/,0%,/,0%,/,/
CCC(=O)OC1(c2ccccc2)CCN(C)CC1,/,-11%[92.5 µM],/,-5%[92.5 µM],/,/
COc1cc(C(=S)N2CCOCC2)cc(OC)c1OC(=O)Cc1ccccc1,43,-12%,-1%,-2%,0%,2%
CN1c2cc(O)c(N=NC(N)=O)cc2CC1S(=O)(=O)O (configuration not stated),/,0%,1%,?,-10%,/
COc1c(C)cc(C(=O)C2CCCN(Cc3cnc(C)s3)C2)cc1C (configuration not stated),0,?,-17%,26µM*,23%,?
Cn1c(O)c(C2=NNC(c3ccc(Cl)cc3)C2)c(=O)n(C)c1=O (configuration not stated),19,26µM*,-9%,?,?,?
COC1C(O)C(C)OC(OC2CCC3(C)C(CCC4C3C(O)CC3(C)C(C5=CC(=O)OC5)CCC43O)C2)C1O (configuration not stated),0,1.8µM*,0.26µM*,2.1µM*,1.3µM*,/
Cc1cccc(C)c1-n1nnnc1C(CCc1ccccc1)N1CCC2(CC1)C(=O)NCN2c1ccccc1 (configuration not stated),6,?,/,?,/,/
COC(=O)C1=C(c2ccc(F)cc2OCc2ccccc2)C[C@@H]2CC[C@H]1N2C(=O)NCc1ccc([N+](=O)[O-])cc1,-58*,?,0%,?,20%,?
N=C1c2ccccc2CN1NC(=O)c1ccc(Cl)cc1,8,-18%,0%,?,-4%,-14%
CCCc1c(C)nc(-c2ccc(C)cc2)nc1OC(=O)N(C)C,-11,15%,?,-24%,-36%,?
Cc1cc(C)cc(NC(=O)CN2C(=O)CN=C(c3ccccc3)c3cc(Cl)ccc32)c1,/,21µM*,/,?,/,?
O=[N+]([O-])c1cc(C(F)(F)F)c(Cl)c([N+](=O)[O-])c1Nc1ncc(C(F)(F)F)cc1Cl,/,0.1µM*,/,0.025µM*,/,/
c1cc2c(cc1N1CCCCC1)C1CC2CCN1 (configuration not stated),3,?,?,-28%,-2%,/
Cc1nn(Cc2ccccc2)c(Cl)c1C(=O)Nc1ccc(OC(F)(F)F)cc1,11,?,?,?,4%,?
Cc1ccc(NC(=O)CSc2nc(-c3ccco3)cc(C(F)(F)F)n2)c(C)c1,/,1.5µM*,/,1.8µM*,/,/
CC1CCC2C(C)C(=O)OC3OC4(C)CCC1C32OO4 (configuration not stated),-13,?,-2%,0.84µM*!,10%,2%
COC(=O)C1=C(c2ccc(F)cc2OCc2ccccc2)C[C@@H]2CC[C@H]1N2C(=O)NCc1ccc(F)cc1,-19,?,?,?,0.52µM*,?
COC(=O)C1=C(c2ccc(F)cc2OCc2ccccc2)C[C@@H]2CC[C@H]1N2C(=O)NCc1ccc(C)cc1,-59*,?,-4%,?,?,4%
